Compound activity as filed in PubChem BioAssay.
FLuc counter = counter-screen for miR-21 project: firefly luciferase inhibitors or activators; Potency, µM (series often up to 57.5 µM), inactives show at the highest dose activity change, negative = inhibition, actives largely listed as inhibitors; actives 6.9% (n = 360,000); purified FLuc, Km substrates, luminescence inhibition; AID 588342;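 note: plate controls were vehicle for no effect and reference inhibitor for full effect; nearly all actives have a fitted effect of over 55% in size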
Target sequence (P08659 whole entry, looked up): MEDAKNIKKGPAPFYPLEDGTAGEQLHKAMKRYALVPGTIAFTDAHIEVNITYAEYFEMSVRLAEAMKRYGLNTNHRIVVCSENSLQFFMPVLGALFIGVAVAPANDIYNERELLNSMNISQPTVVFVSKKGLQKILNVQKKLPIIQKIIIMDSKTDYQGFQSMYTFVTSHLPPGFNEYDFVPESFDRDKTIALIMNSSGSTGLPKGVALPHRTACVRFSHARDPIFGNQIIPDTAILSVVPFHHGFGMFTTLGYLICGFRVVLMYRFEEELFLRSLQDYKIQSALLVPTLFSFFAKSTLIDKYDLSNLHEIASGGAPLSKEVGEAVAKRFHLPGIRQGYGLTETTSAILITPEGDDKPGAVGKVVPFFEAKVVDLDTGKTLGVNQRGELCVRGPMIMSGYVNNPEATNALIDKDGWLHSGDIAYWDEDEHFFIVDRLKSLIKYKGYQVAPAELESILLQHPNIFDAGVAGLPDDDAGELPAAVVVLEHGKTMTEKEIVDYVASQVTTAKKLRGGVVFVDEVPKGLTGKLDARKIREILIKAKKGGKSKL
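Biochemical qHTS of compounds, final roughly 60 µM downward over six points, against 10 nM purified firefly luciferase using Km concentrations of substrates (10 uM D-luciferin, 10 uM ATP) in Tris acetate pH 7.5 buffer; luminescence output.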
KinaseGlo FLuc = Kinase-Glo luciferase inhibition (counter-screen). Q27757. Kinase-Glo luciferase, ATP luminescence, 8 min. Potency, µM (series often up to 38.3 µM), without a hit: top-dose activity change, negative = inhibition, most hits filed as inhibitors. actives 0.28% (n = 200,000). AID 1379; note: % is set by controls: 0 for no effect and ±100 for the full control effect; nearly all actives have a fitted effect of over 60% in size
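Compound is pinned into ATP-containing buffer (10 uM ATP, imidazole pH 7.2, 7 mM MgCl2). Kinase-Glo luciferase reagent is then added. Light output is recorded following an 8-min room-temperature incubation.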
Rab9 prom act = Rab9 promoter activation; Potency, µM (series often up to 9.22 µM), without a hit: at the highest dose activation, negative = inhibition, most hits filed as activators; AID 485297; actives 2.8% (n = 320,000); Huh7 Rab9 promoter-luciferase reporter, luminescence, 24 h; note: % of control where 0% means no effect; nearly all actives have a fitted effect of over 60% in size
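Cell-based reporter: Huh7 stable for Rab9 promoter-driven luciferase, plated in reduced-serum medium with 10% FBS at 1500 cells/well, compound-treated 24 h at 37 °C, luminescence read after 10 min reagent.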
ELG1 genotox = inducers of genotoxicity in HEK293T ELG1-luciferase cells | HEK293T ELG1-luciferase reporter, luminescence, 16 h | Potency, µM (highest dose often 46 µM), inactives show at the highest dose activity change, positive = activation, most hits filed as activators | actives 1.3% (n = 330,000) | AID 504466; note: % of control where 0% means no effect; nearly all actives have a fitted effect of over 60% in size
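HEK293T cells expressing luciferase-tagged ELG1 were exposed to compound or DMSO vehicle for 16 hr at 37 °C and 5% CO2. Luciferase activity was then measured with ONE-Glo after 30 min at room temperature.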
NPC1 promoter act = NPC1 promoter activation | Potency, µM (top dose mostly 9.22 µM), for the others: at the top dose activation, most hits filed as activators | Huh7 NPC1 promoter luciferase reporter, 24 h | actives 2.4% (n = 320,000); note: % of control where 0% means no effect; nearly all actives have a fitted effect of over 60% in size
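NPC1 promoter–luciferase Huh7 cells; 24 h compound; luminescence.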
SMN2 splice enh = enhancers of SMN2 splice variant expression; AID 1458; actives 2.8% (n = 210,000); Potency, µM (top dose mostly 46.1 µM), inactives show top-dose activity change, positive = activation, actives largely listed as activators; HEK293 SMN2-luciferase splicing reporter, luminescence, 30-36 h; note: % of control where 0% means no effect; nearly all actives have a fitted effect of over 55% in size
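HEK293 cells carry an SMN2 minigene-luciferase reporter in which exon 7 inclusion puts luciferase in frame. Cells were seeded at 2000 cells/well, attached for 10-12 hours, then exposed to compounds for 30-36 hours at 37C before ONE-Glo luminescence.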
* marks the source's active call; other numbers are inactive results; ? = inconclusive; / = no result given; ! = not confirmed by another sample; [ ] = remark or other dose. Compounds with a hit are over-represented: about 7.5% of the library has one in this group of screens. Calls come from the whole dose curve; as a rule, active = well fitted curve in the direction sought with a large enough effect; inconclusive = small, poorly fitted or top-dose-only effect, or another doubt; inactive = no such curve, though single readings can be large; an effect the other way counts as inactive or inconclusive. Potency is the fitted concentration of half-maximal effect.

SMILES | FLuc counter | KinaseGlo FLuc | Rab9 prom act | ELG1 genotox | NPC1 promoter act | SMN2 splice enh
CCc1c(C)nc2cc(-c3ccc(Cl)cc3)[nH]n2c1=O | 8.49µM* | / | ? | ? | 3.98µM* | /
COC(=O)C1=C(C(=O)OC)[C@@H]2N(C)c3ccc(OC)cc3[C@@]23C[C@@H](C(=O)OC)N(S(=O)(=O)c2ccc(Br)cc2)C3=N1 | / | -0.9%[7.66 µM] | / | / | / | -5.8%[9.22 µM]
O=C(NCc1ccco1)c1cc2cc(Br)ccc2o1 | 16.9µM* | / | ? | 10.0% | 21.7% | /
COc1ccc(C(=O)N2CCN(c3nc4c(OC)cccc4s3)CC2)cc1OC | -5.9% | / | / | / | / | /
Cc1c(C(C)(C)C)s/c(=N/S(=O)(=O)c2ccccc2)n1C | 4.3% | / | 2.4% | 1.5% | 4.3% | /
Cc1ccc(-c2cc(C(=O)Nc3ccc(S(=O)(=O)Nc4nc(C)cc(C)n4)cc3)c3ccccc3n2)cc1 | 16.9µM* | 0.0% | 3.4% | 1.8% | 0.9% | 14.1µM*
COC(=O)/C=C(\C)N=Nc1c(O)[nH]c2ccccc12 | 23.9µM* | / | -0.4% | 3.1% | 1.9% | /
COc1cc(OC)cc(C(=O)OCC(=O)c2cc(C)n(CC3CCCO3)c2C)c1 (stereo unspecified) | 6.75µM* | / | 18.1% | 8.4% | 14.2% | /
Cc1ccc(NC(=O)CSc2nnc3n2CCCCC3)cc1 | -0.3% | 0.9% | 4.5% | 0.3% | -2.6% | 2.0%
O=C(CCC(=O)Nc1ccc(F)cc1)N/N=C/c1ccncc1 | -3.4% | -0.8% | 1.0% | -0.7% | -0.8% | -8.3%
Cc1cc(C)c2nc(-c3ccccn3)cc(C(=O)NCc3cc(C)n(C)n3)c2c1 | -6.6% | -1.7% | -4.0% | ? | -1.4% | 13.3%
COc1ccc(-n2c(=O)c3ccccc3n(Cc3ccc(F)cc3Cl)c2=O)cc1OC | 1.1% | / | / | / | / | -5.8%
Cc1ccc(OCCN2C(=O)c3ccccc3C2=O)cc1 | ? | -2.7% | 21.7% | ? | 12.3% | 14.1%
CCC(=O)N1N=C(c2ccc(Cl)cc2)CC1c1ccco1 (stereo unspecified) | -23.1% | / | -2.2% | 2.2% | -4.7% | /
C[C@H](NS(=O)(=O)c1ccc(Cl)cc1)C(=O)OCC(=O)NC(=O)Nc1ccc2c(c1)OCCO2 | 16.9µM* | -3.6% | 21.5% | ? | 19.4% | ?
COc1cccc(Nc2nc3ccccc3nc2NS(=O)(=O)c2ccc(NC(C)=O)cc2)c1 | 23.9µM* | / | -5.0% | 15.9% | -3.3% | /
Cc1ccccc1-c1ccc(C(=O)NCc2ccccc2)o1 | 26.9µM* | -0.7% | 5.3% | 11.2% | 8.6% | 16.5%
CCSc1ncc(Cl)c(C(=O)Nc2nc3ccc(Cl)cc3s2)n1 | ? | / | / | / | / | 2.6%
CCC(C)(C)C1CCc2[nH]nc(C(=O)NCc3ccccn3)c2C1 (stereo unspecified) | -11.5% | / | 0.6% | -2.5% | 0.2% | /
COc1ccc(CCNC(=O)Cn2cc(C(=O)c3ccc(Cl)cc3)c(=O)c3ccc(C)nc32)cc1OC | -2.1% | / | / | / | / | /
Fc1ccc(Br)cc1C1C=C(c2ccc(Br)cc2)Nc2nnnn21 (stereo unspecified) | -4.1% | / | / | / | / | /
CC1(C)CC(=O)c2ccc(OCc3ccc([N+](=O)[O-])cc3)cc2O1 | 6.01µM* | / | 2.51µM* | ? | 2.51µM* | /
Cc1ccc(NC(=O)c2ccc(CSc3nnc(C)s3)cc2)cc1 | 1.51µM* | -4.7% | 1.58µM* | 11.2% | 1.12µM* | ?
O=C(NCc1ccccc1)c1cnc(Cl)c(Cl)c1 | -1.1% | / | 12.2% | 4.1% | -2.4% | /
COc1ccc(NC(=O)NC2COc3ccccc3C2)cc1Cl (stereo unspecified) | -9.6% | / | / | / | / | /
COc1ccc(-c2csc(NCc3ccco3)n2)cc1 | 1.07µM* | -5.2% | 0.562µM* | ? | 0.891µM* | 12.6µM*
COC(=O)C1CN(C(=O)COc2cccc(C)c2C)c2ccccc2O1 (stereo unspecified) | ? | / | -1.7% | -1.2% | -4.0% | /
O=C(Nc1cccn2ncnc12)c1ccc(Cl)cc1 | -14.4% | / | 17.9% | -4.6% | 24.1% | /
COc1ccc(NC(=O)c2ccccn2)cc1OC | 16.9µM* | -17.3% | 3.98µM* | ? | ? | ?
